# Shown is part of a subset that was picked to be rich in hits.
# HT1080 IDH1KD tx – HT-1080 IDH1 knockdown cell toxicity (counter line); HT-1080 IDH1 knockdown viability, ATP luminescence, 48 h; Potency, µM (series often up to 46.1 µM), without a hit: at the highest dose activity, negative = toxicity, actives largely listed as cytotoxic; actives 2% (n = 360,000); AID 686971;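 note: potency is the fitted concentration of half-maximal effect; 0% = DMSO wells and -100% = cell-free medium wells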
#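 After a 2 h attachment period, IDH1KD HT-1080 cells took pin-transferred compound for 48 h at 37 °C; ATP-based luminescence after 10 min room-temperature reagent incubation reported viability.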
# IL1B secr inh – inhibitors of inflammasome signaling (IL-1 beta secretion). THP-1 LPS/ATP IL-1B secretion, AlphaLISA, 16 h; stronger effect = lower value. activity change, % at 57.5 µM. actives 4.7% (n = 360,000); in the data active = activity change below about -50%; inconclusive = mostly about -30% to -49%
#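 Secreted IL-1B measured by AlphaLISA bead assay after 16 h compound exposure of THP-1 cells; compounds (final up to 57.5 uM) added 1 h before LPS (250 ng/mL) and ATP (1.25 mM) stimulation; lower signal means less secretion.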
# DT40 TDP1 CPT – growth inhibition of DT40 Tdp1-/-;hTDP1 cells with camptothecin (screen for TDP1 inhibitors) | chicken DT40 Tdp1-/-;hTDP1 cells + 20 nM CPT, ATP luminescence, 48 h | Potency, µM (top dose mostly 46.2 µM), for the others: top-dose activity change, negative = growth inhibition, most hits filed as inhibitors | actives 12% (n = 420,000) | AID 686979; note: potency is the fitted concentration of half-maximal effect; nearly all actives have a fitted effect of over 55% in size
#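 Chicken DT40 Tdp1-/- cells complemented with human TDP1, 400 cells/well, exposed to compounds plus 20 nM camptothecin for at least 48 h at 37 C; viability read as ATP content by CellTiter-Glo luminescence.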
# DT40 TDP1 no CPT – qHTS for Inhibitors of human tyrosyl-DNA phosphodiesterase 1 (TDP1): qHTS in cells in absence of CPT | actives 15% (n = 420,000) | DT40 Tdp1-/- hTDP1 cells, no CPT, ATP luminescence, 48 h | Potency, µM (titrated, usually from 46.2 µM), for the others: top-dose activity change, negative = growth inhibition, hits mostly inhibitors; note: potency is the fitted concentration of half-maximal effect; nearly all actives have a fitted effect of over 55% in size
#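 Chicken DT40 Tdp1-/- cells complemented with human TDP1, screened without camptothecin (DMSO vehicle only), 400 cells/well. Compounds pin-transferred, cells incubated at 37 °C for at least 48 hr. Growth read as ATP-dependent luminescence (CellTiter-Glo, 30 min at RT).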
# ALOX12 inh – inhibitors of human 12S-lipoxygenase ALOX12; purified 12hLO, xylenol orange hydroperoxide absorbance; Potency, µM (titrated, usually from 108 µM), without a hit: at the top dose activity change, negative = inhibition, actives largely listed as inhibitors; P18054; actives 1.1% (n = 580,000); note: potency is the fitted concentration of half-maximal effect
#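 Hydroperoxide product was detected by ferrous iron/xylenol orange as the 573 to 405 nm absorbance ratio. Arachidonic acid at 40 uM (final) was turned over for 30 min at room temperature by 150 nM human 12hLO, pH 7.0 Hepes buffer, after 15 min compound preincubation.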
# HT1080NT lethal – kills 2HG-producing HT-1080-NT fibrosarcoma cells | HT-1080-NT fibrosarcoma viability, CellTiter-Glo ATP luminescence, 48 h | Potency, µM (titrated, usually from 46.1 µM), for the others: at the top dose activity, negative = less viability, usual class: cytotoxic | actives 1.6% (n = 360,000) | AID 686970;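 note: NT is the 2HG producing partner of a matched IDH1 knockdown line; potency is the fitted concentration of half-maximal effect; 0% = DMSO-treated cells and -100% = media-only wells without cells; nearly all actives have a fitted effect of over 55% in size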
#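 Viability by CellTiter-Glo luminescence after 48 h compound exposure at 37C of HT-1080-NT cells (750/well, RPMI, 5% FBS). % activity scaled between DMSO wells and medium-only wells, then curve-fitted and categorized by curve class.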
# Starred values were filed as active, the others as inactive; ? = inconclusive; · = no result given; [ ] = remark or other dose. Unless noted, calls come from the whole dose curve; as a rule, active = well fitted curve in the direction sought with a large enough effect; inconclusive = small, poorly fitted or top-dose-only effect, or another doubt; inactive = no such curve, though single readings can be large; an effect the other way counts as inactive or inconclusive. Unless noted, % is set by controls: 0 for no effect and ±100 for the full control effect.
SMILES,HT1080 IDH1KD tx,IL1B secr inh,DT40 TDP1 CPT,DT40 TDP1 no CPT,ALOX12 inh,HT1080NT lethal
Cc1c(C)n(-c2ccccc2)c2ncn(CC(=O)NCCc3ccc(Cl)cc3)c(=O)c12,·,·,·,·,1%,·
CC1C(c2cccs2)=[N+]([O-])C(C)(c2ccccc2)N1O (stereo not given),·,·,·,·,10%,·
CCn1cc(-c2ccc(Cl)cc2)cc1C(=O)N1CCCN(C)CC1,·,·,·,·,-23%,·
COC(=O)c1c(C)[nH]c(O)c1C=Nc1ccc(Oc2ccccc2)cc1,?,-15,-24%,?,-15%,-6%
COc1ccc(CNC(=O)C2CCc3sc(C(=O)N(C)C)cc3C2)cc1 (stereo not given),·,·,·,·,37%,·
N=C(N)SCc1ccc(Cl)cc1Cl,-20%,-101*,23µM*,18µM*,?,-19%
CCn1c(=O)n(CC(=O)NCC(=O)Nc2c(C)cccc2C)c2ccccc21,·,·,·,·,27%,·
O=C(Nc1cccc(-c2csc(Nc3ccccc3)n2)c1)c1ccccc1,-26%,-61*,?,21µM*,-3%,-26%
COc1ccccc1N1CCN(C(=O)c2cccc(S(=O)(=O)N3CCCCCC3)c2)CC1,-3%,4,?,18µM*,-5%,-3%[9.24 µM]
COc1ccc(N=C2NN=C(c3c(C)[nH]c4ccccc34)CS2)cc1,?,?,?,23µM*,?,?
O=C(NCC1(c2ccccc2)CCCC1)c1cccc(Br)c1,-7%,-2,15µM*,13µM*,8%,-9%
Cc1nc2ncccn2c1C(=O)N1CCC(=O)N(CC2CC2)C(C(C)C)C1 (stereo not given),·,·,·,·,68%,·
COc1ccccc1N1CCN(S(=O)(=O)c2ccc3nc(-c4ccccc4)[nH]c3c2)CC1,-6%,?,?,21µM*,2%,-6%
Cn1c(=O)c2c(nc(SCC(=O)Nc3ccc(OC(F)(F)F)cc3)n2Cc2cccc(C(F)(F)F)c2)n(C)c1=O,·,·,10µM*,8.2µM*,-18%,·
C=C1CCN([C@@H](CC(C)C)C(=O)NCc2ccc(OC)cc2)S(=O)(=O)c2ccccc21,2%,6,?,23µM*,-4%,9%
CCn1cnc2c1c(=O)n(CC(=O)N1CCN(c3ccncc3)CC1)c(=O)n2Cc1ccccc1,·,·,·,·,1%,·
Cc1cccc(NC(=O)CCc2ccccc2)c1,2%,-14,-13%,-3%,-3%,19%
Cc1cc(CN2CCCC(C(=O)Nc3cccc(-n4cccn4)c3)C2)cc(C)c1O (stereo not given),?,0,16µM*,?,0%,-25%
O=C(CCNS(=O)(=O)c1ccc2c(c1)CCCC(=O)N2)NCc1ccccc1Cl,·,·,·,·,8%,·
CCc1c(C)nc(N2CCN(c3ccccc3F)CC2)[nH]c1=O,16%,-3,?,23µM*,14%,13%
Cn1cc(C(=O)N/N=C/c2cccc(O)c2)ccc1=O,7%,5,0%,-8%,-1%,10%
CCC(Oc1ccccc1)C(=O)N1CCN(Cc2cc(=O)n3nc(-c4cccc(C)c4)sc3n2)CC1 (stereo not given),·,·,?,23µM*,-15%,·
Cc1nn2c(=O)cc(CSc3nnc(-c4cccc(Cl)c4)o3)nc2s1,·,·,·,·,7%,·
Cc1ccc(C)c(NC(=O)c2ccc(S(=O)(=O)N(C)CC3CCCO3)cc2)c1 (stereo not given),-11%,-10,?,?,35%,-4%
CCN1CCN(C(=O)Cn2ncc3c4ccccc4n(Cc4ccccc4)c3c2=O)CC1,·,·,16µM*,15µM*,-25%,·
COC(=O)c1ccc(NC(=O)Cc2ccc(F)cc2)cc1,-5%,-1,?,?,81%,-15%

# Compound activity deposited in PubChem BioAssay by National Center for Advancing Translational Sciences (NCATS).
